Compound activity as filed in PubChem BioAssay.
IMPase Li cell: IMPase inhibition in cells with lithium potentiation. AID 1457. Potency, µM (titrated, usually from 59.4 µM), usual class: inhibitors. hit rate 0.35% among 210,000. CHO-M1 cells, IP1 TR-FRET (IP-One), carbachol + lithium;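 further: IP1 builds up when IMPase is blocked and the TR-FRET signal falls; nearly all actives have a fitted effect of over 50% in size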
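CHO cells stably expressing M1 receptor (2000/well, cultured 16–30 h) treated 30 min at 37C with compound plus low lithium. Cytosolic IP1 by TR-FRET (665/620 ratio and 620 channel) after 10 min lysis; AC50 by Hill fit.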
ALDH1A1 block: blocks purified human ALDH1A1 activity. P00352. Purified ALDH1A1, NADH fluorescence, propionaldehyde substrate. Potency, µM (highest dose often 75.3 µM), most hits filed as inhibitors. hit rate 7.3% among 220,000. AID 1030; active means well fitted inhibition curve with a large enough effect, not every such curve was filed as active; inconclusive means small, poorly fitted or top-dose-only effect, or another doubt; inactive means no such curve, though single readings can be large or run the other way
Target sequence (P00352 whole entry, looked up): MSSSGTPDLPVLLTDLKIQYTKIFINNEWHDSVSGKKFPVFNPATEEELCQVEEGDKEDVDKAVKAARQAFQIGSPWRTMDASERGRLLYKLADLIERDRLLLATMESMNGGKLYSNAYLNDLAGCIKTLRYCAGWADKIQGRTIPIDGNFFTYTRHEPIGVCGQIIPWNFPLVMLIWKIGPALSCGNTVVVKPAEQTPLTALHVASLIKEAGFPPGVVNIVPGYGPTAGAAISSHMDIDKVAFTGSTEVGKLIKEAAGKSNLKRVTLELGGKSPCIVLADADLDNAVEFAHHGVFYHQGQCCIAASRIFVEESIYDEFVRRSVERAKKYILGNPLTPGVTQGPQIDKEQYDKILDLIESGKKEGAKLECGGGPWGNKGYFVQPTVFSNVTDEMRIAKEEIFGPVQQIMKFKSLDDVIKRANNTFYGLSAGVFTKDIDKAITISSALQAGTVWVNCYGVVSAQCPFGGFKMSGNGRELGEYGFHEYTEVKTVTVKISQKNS
HPGD inh: HPGD (human) dehydrogenase inhibition | P15428 | purified HPGD, NADH fluorescence kinetic, PGE2 substrate | Potency, µM, hits mostly inhibitors | hit rate 4.3% among 150,000; active means well fitted inhibition curve with a large enough effect, not every such curve was filed as active; inconclusive means small, poorly fitted or top-dose-only effect, or another doubt; inactive means no such curve, though single readings can be large or run the other way
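NADH formation kinetics: reaction with 30 uM PGE2 and 1 mM NAD+ (final), 20 nM enzyme, Tris-HCl pH 8 with Tween 20, after 15 min compound preincubation at room temperature. Fluorescence change, last versus first of five reads.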
NPSR antag: neuropeptide S receptor (human) antagonism, cAMP; Q6W5P4; CHO-NPSR cells, cAMP TR-FRET, antagonist mode; Potency, µM (top dose mostly 38.3 µM), hits mostly inhibitors; hit rate 1% among 220,000; AID 1461; further: nearly all actives have a fitted effect of over 50% in size
PNC assembly inh: inhibitors of perinucleolar compartment assembly. PC3M PTB-GFP, PNC prevalence imaging, 16 h; hits give low values. activity change (PNC), negative = inhibition, % at 10 µM. hit rate 3.1% among 140,000;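 active means readout at or below -70, meaning at least 70% loss of cells showing the perinucleolar compartment, a nuclear body marking cancer cells; inconclusive means readout between -30 and a set limit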
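PC3M cells stably expressing PTB-GFP, 750–1000 cells/well, treated 16 h at 37 °C with compound (23 nl of library stock), in duplicate. After paraformaldehyde fixation and Hoechst stain, imaged at 20x; PNC prevalence scored by image analysis.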
IMPase inh: membrane-permeable compound that blocks inositol monophosphatase; CHO-M1 cells, IP1 accumulation, HTRF TR-FRET ratio; inhibition (IP1 accumulation), % at 46.1 µM; 120,000 tested, under 10 active; active means well fitted curve in the direction sought with a large enough effect in the signal ratio, not every such curve was filed as active; inconclusive means small, poorly fitted or top-dose-only effect, or a change in a side signal; inactive means no such curve, though single readings can be large or run the other way; the % refers to the signal ratio;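 further: cells stimulated with carbachol in lithium chloride buffer; higher means more IMPase inhibition seen as more IP1 and lower FRET ratio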
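CHO-M1 cells (CHO stably expressing M1 receptor), compound up to 46 uM final, stimulated with carbachol (50 uM as added) in buffer with 50mM LiCl, pH 7.4, 30 min at 37C. Cytosolic IP1 read by TR-FRET; AC50 from Hill fits.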
Hits are given with their value; 0 = inactive; ? = inconclusive; - = no result shown; ! = repeats disagree; [ ] = dose if it differs, or a comment. Only some compounds are listed: those with a hit (about 11% of all), similar ones and a draw of the others. Unless noted, the call rests on the fitted dose curve; in most records, active means well fitted curve in the direction sought with a large enough effect; inconclusive means small, poorly fitted or top-dose-only effect, or another doubt; inactive means no such curve, though single readings can be large; an effect the other way counts as inactive or inconclusive.

SMILES	IMPase Li cell	ALDH1A1 block	HPGD inh	NPSR antag	PNC assembly inh	IMPase inh
CN1Cc2c(C(=O)OC(C)(C)C)ncn2-c2ccsc2C1=O	0	11.2µM	0	-	-	0
CC1(C)NC(=O)N(CC(O)CN2C(=O)NC(C)(C)C2=O)C1=O	0	0	0	0	?	0
Cc1cccc[n+]1CC(=O)N1c2ccccc2Sc2ccccc21	0	0	-	0	-	-
COc1ccccc1-n1c(=O)[nH]c2c(C(N)=O)nc(C3CCCCC3)nc21	0	0	0	0	?	0
O=C(CN1CCOCC1)Nc1ccc2c(c1)OCO2	0	0	-	0	-	-
CCCC(=O)N1CCN(c2ccc([N+](=O)[O-])cc2Cl)CC1	0	?	0	0	0	-
Cc1cc(C)nc(NC(=O)CSc2nnnn2-c2ccccc2)n1	0	7.1µM	0	0	0	0
O=C(NCc1ccc(F)cc1)c1ccc(CS(=O)(=O)Cc2ccc(F)cc2)o1	0	0	0	?	0	?
N#CCC(=N)N1CCN(c2ccc(Cl)cc2)CC1	0	0	0	0	0	0[1.84 µM]
COc1cc(C2c3c(oc4ccccc4c3=O)C(=O)N2Cc2ccncc2)ccc1O (configuration not stated)	0	25.1µM	0	0	0	0
CCOc1ccc2nc(SCCNS(=O)(=O)c3ccccc3)sc2c1	0	0	0	0	-113	-
COc1cc(C/C=C\c2ccccc2)c(OC)cc1O	0	25µM	0	-	-	-
COc1ccc(C2CC(=O)C(C=NCCCN3CCOCC3)=C(O)C2)cc1 (configuration not stated)	0	0	0	0	0	0
Cc1ccc(NS(=O)(=O)c2cn(C)cn2)cc1	0	0	0	0	0	0
CCOC(=O)COc1cc2c(C(=O)OCC)c(C)oc2cc1Br	0	0	0	0	?	0
O=C(CCCOc1ccccc1)N1CCc2ccccc2C1	0	0	?	0	0	0
N#CCCN1CCN(C(=S)c2ccc(-c3ccc(Cl)c(Cl)c3)o2)CC1	0	?	?	0	0	0
COc1ccc(-c2nc3c(c4c2C[C@H](c2ccccc2)OC4)CN(S(=O)(=O)c2ccc(NC(C)=O)cc2)CC3)c(C)c1	0	0.45µM	0	-	-	-
O=C(Nc1cccc(Cl)c1)Nc1nc(-c2ccccc2)cs1	0	0	-	0	-	-
CC1CC(C)CN(CCCSc2ccccc2)C1 (configuration not stated)	0	23.8µM	0	0	0	-
CCOC(=O)c1sc(NC(=O)CSc2nnnn2-c2ccc(C)cc2C)nc1C	10µM	?	0	0	0	0
CCOc1ccccc1CNC(=O)c1cc2oc3ccccc3c2n1C	0	?	?	0	0	0
COc1ccc(C[C@H]2CN3C(=NC[C@H]3Cc3ccccc3)N2CCNC(=O)CCC2CCCCC2)cc1	0	10µM	-	?	-	-
O=C(CSc1nnc(CNc2ccccc2)o1)c1ccc2c(c1)OCCO2	0	14.1µM	0	0	0	0
O=C(CSc1nnnn1-c1ccc(Cl)cc1)N1CCc2ccccc2C1	0	?	0	0	0	0
SMILES	IMPase Li cell	ALDH1A1 block	HPGD inh	NPSR antag	PNC assembly inh	IMPase inh
Cc1nnc2sc(SCc3ccc(Br)cc3)nn2c1=O	0	0	-	0	-	-
CN(C)c1ccc(NC(=O)CSc2nnc(-c3cccs3)n2Cc2ccco2)cc1	0	17.8µM	0	0	0	0
O=C(CCCc1nc(-c2ccccc2)no1)Nc1cccnc1	0	0	0	0[7.67 µM]	0	0
COc1cc(/C=C(/C#N)C(=O)Nc2ccccc2)ccc1OCc1ccc(C(=O)O)cc1	0	22µM	-	0	-	-
Cn1ncc(Br)c1C(=O)NC(=S)N1CCN(c2ccccn2)CC1	0	0	0	0	0	-
O=C1C(Cc2ccccc2)S/C(=N/N=C/c2ccco2)N1c1ccccc1 (configuration not stated)	0	?	0	0	0	0
O=C(N/N=C/c1ccc(Cl)cc1)c1sccc1OCc1ccc(F)cc1	0	0	0	0	-119.2	0
COc1ccccc1C(=O)NNC(=O)c1ccccc1[N+](=O)[O-]	0	0	0	0	?	-
CC1CCC(NC(=O)C2CC(=O)N(c3ccc4c(c3)OCCO4)C2)CC1 (configuration not stated)	0	0	-	0	-	-
C=CCn1cc(C(=O)OC)c(=O)c2cc(S(=O)(=O)N3CCCCCC3)ccc21	0	14µM	-	0	-	-
O=C1CCCC(=O)C1CS(=O)(=O)c1ccccc1	0	13µM	-	0	-	-
O=C(O)c1cccc(N/N=C/C2=C(Cl)c3cc(Cl)ccc3SC2)c1	0	20µM	-	0	-	-
Cc1ccc(-c2cc(-c3ccccc3)no2)c(O)c1	0	0	0	0	0	0
O=c1c2ccccc2nc(-c2cccc(Cl)c2)n1O	0	0	0	0	?	0
COc1cccc(CNc2ccccc2O)c1OCc1ccccc1F	0	14µM	-	0	-	-
Nc1c(Cl)ncnc1N/N=C/c1cccc(O)c1	-	-	-	0	-	-
c1ccc(-c2ccccc2OCCOCCN2CCCCC2)cc1	0	0	0	0	0	-
COCCCNCCCCOc1c(Cl)cc(C)cc1Br	0	?	0	0	0	0
COc1ccc(C2CC(=O)N3CN(c4ccccc4F)CSC3=C2C#N)cc1OC (configuration not stated)	0	7.08µM	?	0	0	0
COc1ccccc1-n1c(C)cc(/C=C2/C(=N)N3C(=NC2=O)SN=C3S(C)(=O)=O)c1C	0	?	-	0	-	-
CSc1nc(N)nc(SC2C=CCCC2)c1C#N (configuration not stated)	0	13µM	0	0	0	0
Cn1c(=O)c2c(nc(CN3CCN(C(=O)c4ccco4)CC3)n2Cc2ccc(F)cc2)n(C)c1=O	0	20µM	0	0	0	0
CCN(CC)S(=O)(=O)c1ccc(NC(=O)c2ccc(Sc3nncn3C)c([N+](=O)[O-])c2)cc1	0	?	0	0	0	0
O=C(Cc1ccccc1)N/N=C/c1cccs1	0	0	0	0	0	0
CCN1C(=S)SC(=O)C1=C1C=C(C)N(CCO)C(C)=C1	0	16µM	?	?	?	0
SMILES	IMPase Li cell	ALDH1A1 block	HPGD inh	NPSR antag	PNC assembly inh	IMPase inh
O=C(COC(=O)CCC(=O)c1cccs1)Nc1cc(S(=O)(=O)N2CCOCC2)ccc1Cl	0	22.4µM	0	0	0	0
CCCOC(=O)c1ccc(NC(=O)c2ccoc2C)cc1	0	?	32µM	0	?	0
COC(=O)c1ccc(CNC(=O)c2c3c(nc4ccccc24)CCN(Cc2ccccc2)C3)cc1	0	?	0	0	0	-
O=C(CN1CCN(S(=O)(=O)c2ccc(Br)cc2)CC1)Nc1ccc(F)cc1	0	31.6µM	0	0	?	0
COc1cc(/C=C(\C#N)C(=O)N2CCOCC2)cc(Br)c1O	0	?	25µM	0	?	-
C=CCSc1nc(C)c(Cc2cccc3ccccc23)c(=O)[nH]1	0	?	-	0	-	-
